Results published in PubChem BioAssay (Tox21).
“And” between values parts separate entries of the source, which are not always exact repeats. Identical values can stand only once. Results filed as inconclusive are left out. Where a structure was tested more than once in an assay, its records may differ in their call. The source made the active and inactive calls. Unless noted, the call rests on the fitted dose curve; in most records, active means well fitted curve in the direction sought with a large enough effect in the repeat runs; inconclusive means weak or mixed curves; inactive means no such curve, though single readings can be large; an effect the other way counts as inactive or inconclusive.

Columns and labels:
[1] = A CellTox Green Cytotoxicity Assay to monitor cytotoxicity in HepG2 cells - 0 hour (AID 1224882); further: nearly all actives have a fitted effect of over 35% in size; further: potency means the concentration at half of the fitted maximal effect
Method in brief: (§1)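 HepG2, 600 cells/well premixed w/ CellTox Green; 5 h settle, 37 C/5% CO2; pintool cpd add (DMSO); 37 C, 40 h; fluorescence read at 0, 8, 16, 24, 32, 40 h.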

[2] = A CellTox Green Cytotoxicity Assay to monitor cytotoxicity in HepG2 cells - 32 hour (AID 1224883); further: nearly all actives have a fitted effect of over 50% in size; further: potency means the concentration at half of the fitted maximal effect
Method in brief: as §1

[3] = A CellTox Green Cytotoxicity Assay to monitor cytotoxicity in HEK293 cells - 8 hour (AID 1224884); further: nearly all actives have a fitted effect of over 35% in size
Method in brief: (§2)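 Read-out: fluorescence of a cell-impermeant cyanine dye staining DNA of dead cells, proportional to cytotoxicity. HEK293, 600 cells/well with reagent, compound (23 nL DMSO) added after 5 h; reads at 0, 8, 16, 24, 32, 40 h.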

[4] = qHTS RealTime-Glo MT Cell Viability Assay in HepG2 cells - 16 hour (AID 1224885); further: nearly all actives have a fitted effect of over 50% in size; further: potency means the concentration at half of the fitted maximal effect
Method in brief: (§3)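 Viability was tracked continuously by NanoLuc luminescence from prosubstrate reduced by living HepG2 cells, at successive time points over 40 h of compound exposure. Cells with reagent were preincubated 5 h at 37 °C before compound addition.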

[5] = qHTS RealTime-Glo MT Cell Viability Assay in HEK293 cells - 24 hour (AID 1224886); further: nearly all actives have a fitted effect of over 50% in size; further: potency means the concentration at half of the fitted maximal effect
Method in brief: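 Viability tracked continuously by luminescence as live cells reduce a prosubstrate for NanoLuc; HEK293 cells preincubated 5 h, compound-treated at 37 C, and read at 0, 8, 16, 24, 32 and 40 h.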

[6] = qHTS RealTime-Glo MT Cell Viability Assay in HEK293 cells - 8 hour (AID 1224887); further: top concentration of the series differs between compounds; nearly all actives have a fitted effect of over 50% in size
Method in brief: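 Luminescence readout at each listed time point; HEK293, 600 cells/well, RealTime-Glo MT reagent added with cells; compounds pinned (23 nL in DMSO) after 5 h at 37 C; continuous culture at 37 C.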

[7] = A CellTox Green Cytotoxicity Assay to monitor cytotoxicity in HEK293 cells - 16 hour (AID 1224888); further: nearly all actives have a fitted effect of over 35% in size
Method in brief: as §2

[8] = qHTS RealTime-Glo MT Cell Viability Assay in HepG2 cells - 0 hour (AID 1224889); further: nearly all actives have a fitted effect of over 50% in size; further: potency means the concentration at half of the fitted maximal effect
Method in brief: as §3

[9] = qHTS assay to identify small molecule antagonists of the estrogen receptor alpha (ER-alpha) signaling pathway using the BG1 cell line in the presence of 0.1 nM 17-beta-estradiol - cell viability counter screen (AID 1259241); further: nearly all actives have a fitted effect of over 40% in size
Method in brief: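 Viability in VM7Luc4E2 cells after 22 hr compound exposure under 0.1 nM 17beta-estradiol stimulation, by CellTiter-Fluor.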

[10] = qHTS assay to identify small molecule antagonists of the androgen receptor (AR) signaling pathway using the MDA cell line in the presence of 0.5 nM R1881 - cell viability counter screen (AID 1259242); further: nearly all actives have a fitted effect of over 45% in size; further: potency means the concentration at half of the fitted maximal effect
Method in brief: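 Live-cell protease fluorescence, CellTiter-Fluor, 30 min at 37C. Cells: MDA-kb2, 3,000/well, preincubated 5 hr. Compounds plus 0.5 nM R1881 final, 16 hr, 37C, 0% CO2.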

[11] = biological target: Estrogen receptor (Homo sapiens) (UniProt P03372); test: qHTS assay to identify small molecule antagonists of the estrogen receptor alpha (ER-alpha) signaling pathway using the BG1 cell line in the presence of 0.1 nM 17-beta-estradiol (AID 1259244); further: nearly all actives have a fitted effect of over 50% in size
Sequence of Estrogen receptor (Homo sapiens) (P03372 whole entry, looked up): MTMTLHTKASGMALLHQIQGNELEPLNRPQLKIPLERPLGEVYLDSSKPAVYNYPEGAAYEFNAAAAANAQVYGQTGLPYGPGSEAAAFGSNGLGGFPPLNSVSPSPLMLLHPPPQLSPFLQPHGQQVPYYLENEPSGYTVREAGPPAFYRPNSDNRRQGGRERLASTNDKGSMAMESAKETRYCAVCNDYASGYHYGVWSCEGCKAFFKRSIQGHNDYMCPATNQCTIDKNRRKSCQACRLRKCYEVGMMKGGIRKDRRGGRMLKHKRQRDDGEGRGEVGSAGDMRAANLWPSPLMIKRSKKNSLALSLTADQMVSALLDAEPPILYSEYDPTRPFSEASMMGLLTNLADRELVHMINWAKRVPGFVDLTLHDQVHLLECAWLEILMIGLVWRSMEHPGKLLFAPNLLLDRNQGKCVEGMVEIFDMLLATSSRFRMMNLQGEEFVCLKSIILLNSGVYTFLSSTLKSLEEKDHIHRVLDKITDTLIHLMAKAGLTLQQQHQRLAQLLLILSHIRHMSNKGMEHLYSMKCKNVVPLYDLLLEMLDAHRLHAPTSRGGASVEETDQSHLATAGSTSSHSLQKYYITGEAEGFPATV
Method in brief: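 Luminescence after ONE-Glo (30 min, room temperature) measured ERE-luciferase activity in VM7Luc4E2 cells treated 22 h with compound and 0.1 nM final 17beta-estradiol as stimulator.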

[12] = qHTS assay to identify small molecule phospholipidosis (PLD) inducers (AID 1259344; active means well fitted curve in the direction sought with a large enough effect; an effect the other way counts as inactive or inconclusive)
Method in brief: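 Phospholipid accumulation was scored by imaging: fixed, Hoechst-counterstained HepG2 cells stained with LipidTOX Red after 24 h compound exposure at 37 C. Read-outs were pit count and pit intensity per well or per cell, with amiodarone and DMSO controls.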

[13] = qHTS assay to identify small molecule HDAC inhibitors - cell viability counter screen (AID 1259365)
Method in brief: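 Cytotoxicity was gauged in wild-type HCT-116 cells after a brief 2hr treatment with DMSO-dissolved compounds at 37C and 5% CO2, using CellTiter-Glo luminescence developed for 30min at room temperature.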

[14] = qHTS assay to identify small molecule agonists of the sonic hedgehog signaling (Shh) pathway - cell viability counter screen (AID 1259366); further: nearly all actives have a fitted effect of over 50% in size; further: potency means the concentration at half of the fitted maximal effect
Method in brief: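 Stable Gli1-Luc NIH/3T3 clone, 2,000 cells/well. Compound exposure 24hr at 37C. Read-out: CellTiter-Fluor fluorescence.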

[15] = qHTS assay to identify small molecule antagonists of the sonic hedgehog signaling (Shh) pathway - cell viability counter screen (AID 1259367); further: nearly all actives have a fitted effect of over 55% in size; further: potency means the concentration at half of the fitted maximal effect
Method in brief: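 Viability was read by CellTiter-Fluor fluorescence in the same wells, reagent added 23 hr into compound treatment and incubated 1 hr at 37C. The 3T3 Gli1-Luc reporter cells (2,000/well) received conditioned medium after compound and ran 24 hr.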

[16] = qHTS assay to identify small molecule agonists of the sonic hedgehog signaling (Shh) pathway (AID 1259368; calls by dose curve;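 further: NIH/3T3-derived 3T3Gli1-Luc cells carrying a stable Gli1-driven firefly luciferase reporter; series mostly up to about 92 µM; nearly all actives have a fitted effect of over 15% in size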)
Method in brief: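 Read-out: firefly luciferase luminescence from a Gli1 response element reporter stably integrated in NIH/3T3-derived 3T3Gli1-Luc cells, measured 30 min at room temperature after reagent addition. Compound exposure lasted 24 hr at 37 C, 5% CO2.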

[17] = qHTS assay to identify small molecule antagonists of the sonic hedgehog signaling (Shh) pathway (AID 1259369; calls by dose curve; further: nearly all actives have a fitted effect of over 45% in size; further: potency means the concentration at half of the fitted maximal effect)
Method in brief: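 Luminescence readout: firefly Luc under Gli1 response element in 3T3Gli1-Luc cells (NIH/3T3 clone). Antagonist mode, stimulation by conditioned medium; compound exposure 24hr at 37 C, 5% CO2.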

[18] = qHTS assay to identify small molecule HDAC inhibitors (AID 1259364); further: potency means the concentration at half of the fitted maximal effect;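 further: wild-type HCT-116 cells with endogenous class I/II HDAC activity; nearly all actives have a fitted effect of over 45% in size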
Method in brief: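 HCT-116 (wild type), 1,500 cells/well, overnight; compound 2 hr 37C 5% CO2; HDAC-Glo I/II reagent 30 min RT; luminescence readout.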

[19] = A CellTox Green Cytotoxicity Assay to monitor cytotoxicity in HepG2 cells - 8 hour (AID 1224890); further: nearly all actives have a fitted effect of over 45% in size; further: potency means the concentration at half of the fitted maximal effect
Method in brief: as §1
On the % scale 0 is the no-effect control and ±100 the full control effect.

CC(=O)O[C@]1(C(C)=O)CC[C@H]2[C@@H]3C[C@H](C)C4=CC(=O)CC[C@]4(C)[C@H]3CC[C@@]21C
inactive: Potency [2] | Potency [3] | Potency [4] | Potency [6] | Potency [7] | Potency [9] | Potency [10] | Potency [11] | Potency [12] | Potency [13] | Potency [14] | Potency [15] | Potency [16]
inactive and 37.9 nM (active): Potency [1]
active: Potency [5] 15.5 µM | Potency [8] 174 nM and 301 nM | Potency [17] 19.3 µM

CCC(CO)(CO)COCC(CC)(CO)CO
inactive: Potency [1] | Potency [2] | Potency [3] | Potency [4] | Potency [5] | Potency [6] | Potency [7] | Potency [8] | Potency [10] | Potency [13] | Potency [14] | Potency [15] | Potency [16] | Potency [17]

CCN1CCCC1CNC(=O)c1cc(S(=O)(=O)CC)c(N)cc1OC (stereo not drawn)
inactive: Potency [1] | Potency [2] | Potency [3] | Potency [4] | Potency [5] | Potency [6] | Potency [7] | Potency [10] | Potency [11] | PLD induction [12] -3.27% [at 7.66 µM] | Potency [18] | Potency [13] | Potency [15] | Potency [16] | Potency [17]

OCCOCCN1CCN(C(c2ccccc2)c2ccc(Cl)cc2)CC1 (stereo not drawn)
48.3 µM (active) and inactive: Potency [4]
43.1 µM (active) and inactive: Potency [19]
inactive: Potency [1] | Potency [3] | Potency [6] | Potency [7] | Potency [9] | Potency [10] | Potency [18] | Potency [13] | Potency [16]
19.1 µM (active) and inactive: Potency [15]
6.83 µM (active) and inactive: Potency [5]
7.59 µM (active) and inactive: Potency [17]
24.2 µM (active) and inactive: Potency [2]
active: Potency [14] 26.9 µM

CC1=C(C=O)C(C)(C)CC=C1
inactive: Potency [1] | Potency [2] | Potency [3] | Potency [4] | Potency [5] | Potency [6] | Potency [7] | Potency [8] | Potency [19] | Potency [9] | Potency [10] | Potency [18] | Potency [13] | Potency [15] | Potency [16]

Cc1cc(C(C)(C)C)c(O)c(C(C)(C)C)c1
inactive: Potency [1] | Potency [2] | Potency [3] | Potency [4] | Potency [5] | Potency [6] | Potency [7] | Potency [8] | Potency [19] | Potency [10] | Potency [12] | Potency [14] | Potency [15] | Potency [16] | Potency [17]

CCCCCCCCCCCC[N+](C)(C)C
inactive and 24.3 µM (active): Potency [10]
inactive: Potency [1] | Potency [3] | Potency [4] | Potency [6] | Potency [7] | Potency [8] | Potency [19] | Potency [18] | Potency [16]
active: Potency [2] 43.5 µM and 49 µM and 43.6 µM | Potency [5] 4.89 µM | Potency [14] 43.1 µM and 61.1 µM and 54.5 µM | Potency [15] 60.9 µM and 61.1 µM and 30.6 µM | Potency [17] 384 nM and 24.3 nM and 6.86 µM

c1ccc2cc3c(ccc4ccccc43)cc2c1
active: Potency [18] 30.7 µM and 27.3 µM
inactive: Potency [1] | Potency [2] | Potency [3] | Potency [4] | Potency [5] | Potency [6] | Potency [7] | Potency [8] | Potency [19] | Potency [9] | Potency [10] | Potency [11] | Potency [13] | Potency [14] | Potency [15] | Potency [16] | Potency [17]

OCCN1CCNCC1
inactive: Potency [1] | Potency [2] | Potency [3] | Potency [4] | Potency [6] | Potency [7] | Potency [8] | Potency [19] | Potency [9] | Potency [10] | Potency [11] | Potency [18] | Potency [13] | Potency [15] | Potency [16] | Potency [17]
active: Potency [5] 7.9 µM

COc1ccc(COC(C)=O)cc1
inactive: Potency [1] | Potency [2] | Potency [3] | Potency [4] | Potency [5] | Potency [6] | Potency [7] | Potency [8] | Potency [19] | Potency [10] | Potency [13] | Potency [14] | Potency [15] | Potency [16] | Potency [17]

CCCNC(C)C(=O)Nc1ccccc1C (stereo not drawn)
inactive: Potency [1] | Potency [2] | Potency [3] | Potency [4] | Potency [5] | Potency [6] | Potency [7] | Potency [8] | Potency [19] | Potency [10] | Potency [11] | Potency [12] | Potency [18] | Potency [13] | Potency [14] | Potency [15] | Potency [16] | Potency [17]

COc1nc(C)nc(Cl)c1NC1=NCCN1
inactive: Potency [1] | Potency [2] | Potency [3] | Potency [4] | Potency [5] | Potency [6] | Potency [7] | Potency [8] | Potency [19] | Potency [9] | Potency [10] | Potency [11] | Potency [12] | Potency [18] | Potency [13] | Potency [15] | Potency [16] | Potency [17]
